Values without a mark were called inactive. Inconclusive results are not listed. Activity calls are given as the source filed them. Unless noted, calls come from the whole dose curve; as a rule, active = well fitted curve in either direction with a large enough effect (not every such curve was filed as active); inconclusive = small, poorly fitted or top-dose-only effect, or another doubt; inactive = flat fitted curve, though single readings scatter.
Legend:
[1] = AP1 Signaling Pathway (AID 357); conditions: ME-180 AP-1-bla reporter, EGF-induced, beta-lactamase ratio, 5 h; at 17.2 µM (top of the series) unless noted;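 note: ME-180 reporter cells stimulated with EGF at its EC50 level; % is set by controls: 0 for no effect and ±100 for the full control effect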
How it was run: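 Read-out was the 460nm/530nm emission ratio (excitation 405nm) after CCF4 loading for 2.5 hours at room temperature. Cells carried an AP-1-driven beta-lactamase reporter, were stimulated with EC50 EGF plus compound for 5 hours, and AC50 values came from titrations.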

[2] = NFAT Signaling Pathway (AID 444); conditions: Jurkat NFAT-bla M1, carbachol, beta-lactamase ratio, 5 h; at 17.2 µM (top of the series) unless noted;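 note: carbachol stimulus at about its EC50 of 1 µM final; % is set by controls: 0 for no effect and ±100 for the full control effect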
How it was run: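 Read-out: CCF4 FRET ratio (460 nm/530 nm) after 1 h RT dye loading, used for %activity and AC50 from titration series. Cells: Jurkat NFAT-β-lactamase/M1 line, treated with compound plus 1 uM carbachol for 5 h, 37 °C.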

[3] = Stat Signaling Pathway (AID 446); conditions: ME-180 (cervical carcinoma) SIE beta-lactamase reporter, IL-6 stimulated, 5 h; at 17.2 µM (top of the series) unless noted;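 note: ME-180 cervical cancer cells given 40 pM IL-6 alongside compound; SIE-controlled beta-lactamase reporter measured as 460/530 nm FRET emission ratio; % is set by controls: 0 for no effect and ±100 for the full control effect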
How it was run: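 FRET read-out (405 nm excitation, 460/530 nm emission) of a beta-lactamase reporter under a STAT-inducible element in ME-180 cervical carcinoma cells. Cells with compound receive 40 pM IL-6 for 5 h. Values are normalised to AC90 stimulation and AC90 JAK-inhibitor controls.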

[4] = biological target: Glucocorticoid receptor (Homo sapiens) (UniProt P04150); assay: GR-GFP Redistribution (AID 450;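 active = compounds whose dose series gives a full or clear partial fitted curve of increased nuclear translocation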; note: potency is the fitted concentration of half-maximal effect)
Sequence of Glucocorticoid receptor (Homo sapiens) (P04150 whole entry, looked up): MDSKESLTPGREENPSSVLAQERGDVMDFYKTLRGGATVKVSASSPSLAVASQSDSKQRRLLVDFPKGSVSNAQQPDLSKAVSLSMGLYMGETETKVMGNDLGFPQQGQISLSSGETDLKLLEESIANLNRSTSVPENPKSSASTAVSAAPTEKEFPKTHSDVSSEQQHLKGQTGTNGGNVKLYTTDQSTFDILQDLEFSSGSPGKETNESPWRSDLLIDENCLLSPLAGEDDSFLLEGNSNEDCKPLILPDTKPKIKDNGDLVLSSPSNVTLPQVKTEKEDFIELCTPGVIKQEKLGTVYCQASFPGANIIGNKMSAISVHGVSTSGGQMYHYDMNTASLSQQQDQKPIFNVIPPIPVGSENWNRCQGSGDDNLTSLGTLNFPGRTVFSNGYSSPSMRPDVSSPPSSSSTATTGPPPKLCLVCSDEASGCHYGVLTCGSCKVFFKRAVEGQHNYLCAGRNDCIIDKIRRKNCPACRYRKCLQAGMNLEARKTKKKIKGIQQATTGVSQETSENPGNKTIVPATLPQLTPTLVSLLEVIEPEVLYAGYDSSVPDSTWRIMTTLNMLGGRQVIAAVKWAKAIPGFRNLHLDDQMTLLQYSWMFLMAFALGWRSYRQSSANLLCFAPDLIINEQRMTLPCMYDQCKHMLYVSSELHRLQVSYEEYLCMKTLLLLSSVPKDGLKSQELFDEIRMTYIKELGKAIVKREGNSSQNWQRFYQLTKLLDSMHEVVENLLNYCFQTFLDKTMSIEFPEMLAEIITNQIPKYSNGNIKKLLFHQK

| SMILES | activity change, negative = inhibition [1] [%] | activity change, negative = inhibition [2] | activity, negative = inhibition [3] [%] | Potency [4] |
| --- | --- | --- | --- | --- |
| Cn1c(=O)oc2cc(C(=O)c3ccccc3)ccc21 | -10.8 | -9.48% | 0.21 | > 20.6 µM |
| CCCn1nc(Oc2nc(SC)nc(N(C)C)n2)ccc1=O | 12.8 | -5.95% | -17.7 | > 20.6 µM |
| CCOc1ccc2nc(SCC(=O)Nc3ncccn3)[nH]c2c1 | -9.31 | 0.119% | -2.35 | > 20.6 µM |
| Nc1ncnc2nc(SCc3ccccc3)[nH]c12 | -9.21 | -4.19% | -9.74 | > 20.6 µM |
| CCOc1nc(Oc2cccc(C(=O)O)c2)nc(Oc2cccc(C(=O)O)c2)n1 | 29.4 | 0.693% | 8.24 | > 20.6 µM |
| Cc1cc2nncn2c(Cc2ccccc2)n1 | -3.42 | -3.53% | -8.81 | > 20.6 µM |
| COc1ccccc1NC(=O)c1c(C)cc(=O)oc1C | 13 | 12.5% | 0.453 | > 20.6 µM |
| COc1ccc(OCC(=O)OCCN(C)C)cc1 | 7.78 | 11.6% | -3.32 | > 20.6 µM |
| Cn1ncc(N=Cc2ccccc2)c1C(N)=O | 5.51 | 6.04% | 5.52 | > 20.6 µM |
| O=C(Cc1ccc(Cl)cc1)Nc1cccc(-c2nnc(-c3ccco3)o2)c1 | -5.69 | 11.3% | -1.67 | > 20.6 µM |
| CCOC(=O)C(NC=O)(NC(C)(C)C)C(=O)OCC | -2.44 | 4.66% | 24.2 | > 20.6 µM |
| O=C(O)C1CC(=O)n2c(nc3ccccc32)S1 (centres undefined) | -9.56 | -10.4% | 6.25 | > 20.6 µM |
| Cc1ccccc1COc1ccc(/C(O)=C2/C(=O)C(=O)N(CCCn3ccnc3)C2c2ccco2)cc1 (centres undefined) | -11.1 | 10.8% | 3.48 | > 20.6 µM |
| CCc1cc(=O)oc2cc(C)c(CN3CCCCC3)c(O)c12 | 7.78 | -13.9% | -6.86 | > 20.6 µM |
| COc1cc(N2C(=O)CSC23C(=O)Nc2ccccc23)cc(OC)c1OC (centres undefined) | 14.9 | 18.9% | -2.69 | > 20.6 µM |
| CC1(C)CC(=O)C=C(NCc2ccncc2)C1 | 10 | -8.43% | 8.27 | > 20.6 µM |
| O=c1c(-c2ccc(Cl)cc2)[n+]([O-])c2ccccc2n1O | -1.42 | -15.3% | -2.31 | > 20.6 µM |
| CCN(CC)CCN1C(=O)C(=O)/C(=C(/O)c2ccc(F)cc2)C1c1ccncc1 (centres undefined) | -7.07 | 17.1% | 1.89 | > 20.6 µM |
| N#Cc1ccc(-c2cccnc2)nc1SCC(=O)Nc1sc2c(c1C#N)CCC2 | -1.23 | -7.12% | -7.78 | > 20.6 µM |
| O=C(Nc1ccc2c(c1)OCO2)c1cc2n(n1)C(C(F)(F)F)CC(c1ccccc1)N2 (centres undefined) | 6.53 | 6.64% | -1.67 | > 20.6 µM |
| Cc1nn(CC(=O)N2CCOCC2)c(=O)c2ccccc12 | 10.7 | 8.23% | 1.28 | > 20.6 µM |
| Nc1ccc2c3c(cccc13)CC2 | 0.829 | 11.5% | 7.79 | 3.98 µM (active) |
| CCC(=O)Nc1cccc(-c2nnc(SCC(=O)NCc3ccco3)n2C)c1 | -2.45 | 6.34% | -2.86 | > 20.6 µM |
| S=c1[nH]nc(-c2ccco2)n1Cc1ccccc1 | 6.39 | 3.89% | 21.7 | > 20.6 µM |
| Cc1ccc(S(=O)(=O)NC(=O)NCc2ccc3c(c2)OCO3)cc1 | 12.9 | -5.13% | 0.559 | > 20.6 µM |
| CCSc1nnc(NC(=O)NCC(F)(F)F)s1 | 7.55 | 2.76% | 16.4 | > 20.6 µM |

| SMILES | activity change, negative = inhibition [1] [%] | activity change, negative = inhibition [2] | activity, negative = inhibition [3] [%] | Potency [4] |
| --- | --- | --- | --- | --- |
| CC1(C)NC(=O)N(CC(O)Cn2nnc3ccccc32)C1=O (centres undefined) | 5.85 | 8.84% | 6.79 | > 20.6 µM |
| Cn1ncc2nnn(-c3ccccc3)c(=O)c21 | 3.86 | -4.96% | 3.98 | > 20.6 µM |
| CC1(C)Cc2c(C#N)c(SCCC#N)nc(N3CCOCC3)c2CS1 | -12.8 | 3.6% | -3.44 | > 20.6 µM |
| COc1ccccc1C1CC(c2ccc(Cl)cc2)Nc2nc(N)nn21 (centres undefined) | 6.6 | 22.1% | -2.9 | > 20.6 µM |
| Cc1c(O)c(CN2CCCC(C)C2)cc2c3c(c(=O)oc12)CCC3 (centres undefined) | 13.2 | -10.5% | 6.92 | > 20.6 µM |
| CCOC(=O)c1oc2cc(O)cc(C)c2c(=O)c1-c1cscn1 | 0.0813 | 11.5% | -0.432 | > 20.6 µM |
| COc1cccc(C2C(C#N)=C(N)Oc3cc(C)[nH]c(=O)c32)c1OC (centres undefined) | -18.5 | 0.0621% | -3.84 | > 20.6 µM |
| COc1cccc(C2C(C(=O)c3cc4ccccc4o3)=C(O)C(=O)N2CCN(C)C)c1OC (centres undefined) | 8.36 | 1.15% | -6.68 | > 20.6 µM |
| Clc1ccc(COc2ccccn2)c(Cl)c1 | 10 | -8.68% | 15.3 | > 20.6 µM |
| CCOC(=O)C1CCN(c2ncnc3c2cnn3-c2ccc(OC)cc2)CC1 | 4.62 | -5.45% | 1.28 | > 20.6 µM |
| CC(NC(=O)OCc1ccccc1)C(=O)OCN1C(=O)c2ccccc2C1=O (centres undefined) | -1.4 | -16.6% | 13.6 | > 20.6 µM |
| Cc1c(/C(O)=C2\C(=O)C(=O)N(CCN(C)C)C2c2cccs2)cnn1-c1ccccc1 (centres undefined) | 6.26 | -10.6% | -3.53 | > 20.6 µM |
| C=CCc1c(C)c(C#N)c2nc3ccccc3n2c1N1CCN(C)CC1 | -17.1 | 4.5% | 3.98 | > 20.6 µM |
| COc1ccc(/C(O)=C2\C(=O)C(=O)N(c3cc(C)on3)C2c2cccc(OC)c2OC)cc1C (centres undefined) | -5.37 | 6.15% | -17.9 | > 20.6 µM |
| Cn1c(-n2c(-c3ccco3)nc3ccccc3c2=O)nc2ccccc21 | -5.43 | -6.94% | 9.91 | > 20.6 µM |
| CC(C)Cc1[nH]c(=O)c(C#N)c2c1COC(C)(C)C2 | 9.17 | 17.3% | 2.18 | > 20.6 µM |
| Cc1ccc(C2CC(C(F)(F)F)n3ncc(C(N)=O)c3N2)cc1 (centres undefined) | -3.17 | 2.37% | 5.84 | > 20.6 µM |
| Cc1nc2c(=O)n(C)c(=O)[nH]c2n1Cc1ccccc1 | 10.3 | 14.6% | -0.854 | > 20.6 µM |
| COc1cccc(C2/C(=C(\O)c3ccc4c(c3)OCCO4)C(=O)C(=O)N2CCN(C)C)c1 (centres undefined) | -3.08 | 2.4% | 9.63 | > 20.6 µM |
| Cn1nnnc1-c1cc(Br)ccc1NC(=O)c1ccccc1 | 28.6 | -1.05% | 24.3 | > 20.6 µM |
| COC(=O)c1cc(Br)c(=O)n(-c2nccs2)c1 | 1.9 | -2.48% | 2.73 | > 20.6 µM |
| CCOC(=O)CC(=O)CSc1nc2c(cc1C#N)CCCCCC2 | -15.8 | 2.93% | -11.8 | > 20.6 µM |
| O=C(CCC(=O)CCN1CCCCC1)CCN1CCCCC1 | 13.9 | -120% (active) | 1.96 | > 20.6 µM |
| CCCCCCCC(=O)OCC(=O)[C@@]1(O)CC[C@H]2[C@@H]3CCC4=CC(=O)CC[C@]4(C)[C@H]3[C@@H](O)C[C@@]21C | -9.61 | -28.6% | 7.91 | 0.00571 µM (active) |
| Cc1cc(C)n(C(=O)CNC(=O)CCc2ccccc2)n1 | 8.64 | 9.94% | 2.58 | > 20.6 µM |

— PubChem BioAssay (NCATS)
